# Test results from publication PMC7862700, “An all-to-all approach to the identification of sequence-specific readers for epigenetic DNA modifications on cytosine”.
# Legend:
# Test in all cases: DAPPL (digital affinity profiling via proximity ligation, sequencing); 10 mM Tris-HCl pH 7.5, 50 mM NaCl, 1 mM DTT, 4% glycerol, room temperature, 30 min; GST-TFs on glutathione beads, 16-mer random dsDNA library, 0.1% formaldehyde crosslink after washing; high values mean tight binding
# Conditions in all cases: protein: recombinant; tags: N-terminal GST; dsDNA, one strand shown
# [1] = biological target: T1, FLI1 (Homo sapiens, UniProt Q01543 1-452)
# T1 sequence: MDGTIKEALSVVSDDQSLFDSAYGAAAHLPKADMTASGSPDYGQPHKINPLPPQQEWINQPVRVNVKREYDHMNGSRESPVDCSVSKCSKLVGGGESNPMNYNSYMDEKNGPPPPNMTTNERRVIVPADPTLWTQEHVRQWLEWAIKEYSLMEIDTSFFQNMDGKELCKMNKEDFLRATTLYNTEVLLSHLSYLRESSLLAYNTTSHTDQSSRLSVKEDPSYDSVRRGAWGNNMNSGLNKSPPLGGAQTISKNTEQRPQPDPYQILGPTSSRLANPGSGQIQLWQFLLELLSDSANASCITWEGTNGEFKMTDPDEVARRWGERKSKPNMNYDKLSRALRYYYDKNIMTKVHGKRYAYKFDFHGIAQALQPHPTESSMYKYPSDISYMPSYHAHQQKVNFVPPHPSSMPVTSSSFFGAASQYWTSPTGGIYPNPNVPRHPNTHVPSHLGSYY
# Method in brief: (§1)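 Beads coated with glutathione captured GST-fused human transcription factors that had been expressed in yeast, and the factors were then given DNA barcodes and pooled with a tag-only sample. The pools were incubated with 200 nmole of a random double-stranded 16-mer DNA library in Tris/NaCl/DTT/glycerol buffer for 30 min at room temperature, washed, crosslinked with 0.1% formaldehyde and proximity-ligated with BsaI/T4 ligase at 37 °C for 1 h. PCR amplification and Illumina NextSeq500 sequencing came last. Binding signal is each hexamer's read frequency for a factor divided by its frequency for the tag-only sample.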
# [2] = biological target: T2, ELK1 (Homo sapiens, UniProt P19419 1-428)
# T2 sequence: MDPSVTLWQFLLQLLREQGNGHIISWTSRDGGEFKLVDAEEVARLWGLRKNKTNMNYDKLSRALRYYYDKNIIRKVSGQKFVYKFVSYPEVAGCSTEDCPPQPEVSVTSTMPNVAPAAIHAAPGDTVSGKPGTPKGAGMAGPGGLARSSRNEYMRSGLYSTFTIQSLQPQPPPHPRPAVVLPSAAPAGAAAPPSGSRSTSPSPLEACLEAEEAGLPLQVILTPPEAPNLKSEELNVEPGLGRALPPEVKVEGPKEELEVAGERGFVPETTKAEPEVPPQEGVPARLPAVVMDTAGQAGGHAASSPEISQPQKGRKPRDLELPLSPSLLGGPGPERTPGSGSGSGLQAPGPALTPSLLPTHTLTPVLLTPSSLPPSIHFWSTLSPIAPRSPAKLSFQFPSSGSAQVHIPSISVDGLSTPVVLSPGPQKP
# Method in brief: as §1
# [3] = biological target: T3, GABPA (Homo sapiens, UniProt Q06546 1-454)
# T3 sequence: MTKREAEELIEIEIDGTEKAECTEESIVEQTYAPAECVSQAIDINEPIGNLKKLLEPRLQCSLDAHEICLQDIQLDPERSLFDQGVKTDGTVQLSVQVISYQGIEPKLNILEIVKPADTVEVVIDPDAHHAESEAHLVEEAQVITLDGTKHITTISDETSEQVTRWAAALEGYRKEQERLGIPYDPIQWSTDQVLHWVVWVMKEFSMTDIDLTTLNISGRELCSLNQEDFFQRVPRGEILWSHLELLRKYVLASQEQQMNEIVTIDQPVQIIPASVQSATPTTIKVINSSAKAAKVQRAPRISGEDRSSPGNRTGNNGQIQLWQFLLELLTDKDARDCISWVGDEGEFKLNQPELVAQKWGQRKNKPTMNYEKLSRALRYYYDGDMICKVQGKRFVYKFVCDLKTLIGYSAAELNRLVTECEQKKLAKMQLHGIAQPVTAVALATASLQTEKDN
# Method in brief: as §1
# [4] = biological target: T4, ERG (Homo sapiens, UniProt P11308 1-479)
# T4 sequence: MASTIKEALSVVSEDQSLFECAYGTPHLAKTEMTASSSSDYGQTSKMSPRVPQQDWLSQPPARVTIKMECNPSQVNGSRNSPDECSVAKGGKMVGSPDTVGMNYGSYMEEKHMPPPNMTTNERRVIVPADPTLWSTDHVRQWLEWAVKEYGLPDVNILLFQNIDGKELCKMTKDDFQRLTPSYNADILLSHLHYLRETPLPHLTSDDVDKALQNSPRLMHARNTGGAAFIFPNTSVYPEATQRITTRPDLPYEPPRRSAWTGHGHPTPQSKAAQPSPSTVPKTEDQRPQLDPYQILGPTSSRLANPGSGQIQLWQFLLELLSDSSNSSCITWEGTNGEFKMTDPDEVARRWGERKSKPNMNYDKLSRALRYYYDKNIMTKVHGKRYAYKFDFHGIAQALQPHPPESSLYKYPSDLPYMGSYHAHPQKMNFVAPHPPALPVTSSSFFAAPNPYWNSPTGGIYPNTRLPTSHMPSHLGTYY
# Method in brief: as §1
# [5] = biological target: ELF1 (Homo sapiens, UniProt P32519 1-619)
# Method in brief: as §1
# [6] = biological target: T5, EHF (Homo sapiens, UniProt Q9NZC4 1-300)
# T5 sequence: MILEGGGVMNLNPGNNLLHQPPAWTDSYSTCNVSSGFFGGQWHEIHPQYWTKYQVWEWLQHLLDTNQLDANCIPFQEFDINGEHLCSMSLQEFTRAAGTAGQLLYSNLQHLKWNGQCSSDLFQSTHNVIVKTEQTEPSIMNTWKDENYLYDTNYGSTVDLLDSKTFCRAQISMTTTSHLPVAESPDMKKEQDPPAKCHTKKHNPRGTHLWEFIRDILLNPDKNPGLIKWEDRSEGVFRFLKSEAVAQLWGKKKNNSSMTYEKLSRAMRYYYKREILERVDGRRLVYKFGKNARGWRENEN
# Method in brief: as §1
# [7] = biological target: SPI1 (Homo sapiens, UniProt P17947 1-270)
# Method in brief: as §1
# [8] = biological target: SPIB (Homo sapiens, UniProt Q01892 1-262)
# Method in brief: as §1
# [9] = biological target: T6, ELK3 (Homo sapiens, UniProt P41970 1-407)
# T6 sequence: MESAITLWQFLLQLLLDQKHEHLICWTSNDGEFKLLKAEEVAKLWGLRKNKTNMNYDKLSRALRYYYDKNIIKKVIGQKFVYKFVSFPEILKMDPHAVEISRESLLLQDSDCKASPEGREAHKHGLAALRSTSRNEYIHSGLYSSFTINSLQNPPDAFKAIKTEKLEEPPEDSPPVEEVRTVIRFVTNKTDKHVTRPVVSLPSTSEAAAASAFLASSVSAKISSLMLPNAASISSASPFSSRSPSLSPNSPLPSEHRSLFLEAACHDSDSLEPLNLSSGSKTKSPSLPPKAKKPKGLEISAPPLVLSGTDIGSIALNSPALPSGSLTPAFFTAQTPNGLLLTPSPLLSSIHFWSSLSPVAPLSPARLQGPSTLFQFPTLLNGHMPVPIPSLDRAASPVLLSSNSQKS
# Method in brief: as §1
# Chain of ELF1 (P32519 whole entry): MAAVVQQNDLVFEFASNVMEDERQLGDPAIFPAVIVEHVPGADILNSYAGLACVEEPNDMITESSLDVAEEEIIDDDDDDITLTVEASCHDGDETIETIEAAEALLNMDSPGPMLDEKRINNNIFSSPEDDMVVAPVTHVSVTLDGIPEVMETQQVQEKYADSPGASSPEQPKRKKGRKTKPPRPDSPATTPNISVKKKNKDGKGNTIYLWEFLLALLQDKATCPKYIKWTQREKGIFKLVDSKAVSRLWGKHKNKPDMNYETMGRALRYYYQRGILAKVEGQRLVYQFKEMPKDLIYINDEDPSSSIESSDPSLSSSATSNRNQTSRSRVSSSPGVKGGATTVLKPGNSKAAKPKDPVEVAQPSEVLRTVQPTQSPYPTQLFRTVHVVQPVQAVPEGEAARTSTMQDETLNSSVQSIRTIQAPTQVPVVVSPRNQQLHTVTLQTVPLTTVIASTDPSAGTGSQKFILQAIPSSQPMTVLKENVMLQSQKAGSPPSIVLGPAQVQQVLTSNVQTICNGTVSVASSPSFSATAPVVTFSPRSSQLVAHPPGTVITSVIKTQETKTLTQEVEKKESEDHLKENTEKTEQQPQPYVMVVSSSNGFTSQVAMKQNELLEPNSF
# Chain of SPIB (Q01892 whole entry): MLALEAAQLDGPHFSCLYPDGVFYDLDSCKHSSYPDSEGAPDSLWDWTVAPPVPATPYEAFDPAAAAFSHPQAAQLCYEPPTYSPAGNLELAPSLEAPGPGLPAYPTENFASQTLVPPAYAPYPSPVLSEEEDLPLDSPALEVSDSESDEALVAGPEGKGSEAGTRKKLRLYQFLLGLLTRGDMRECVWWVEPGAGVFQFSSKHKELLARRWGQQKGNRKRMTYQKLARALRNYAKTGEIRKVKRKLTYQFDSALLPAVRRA
Sequence,binding signal [1],binding signal [2],binding signal [3],binding signal [4],binding signal [5],binding signal [6],binding signal [7],binding signal [8],binding signal [9]
TACCGG,"1.52 fold enrichment (6-mer frequency, TF over GST control)","1.55 fold enrichment (6-mer frequency, TF over GST control)","1.52 fold enrichment (6-mer frequency, TF over GST control)","1.77 fold enrichment (6-mer frequency, TF over GST control)","1.53 fold enrichment (6-mer frequency, TF over GST control)","1.67 fold enrichment (6-mer frequency, TF over GST control)","1.43 fold enrichment (6-mer frequency, TF over GST control)","1.61 fold enrichment (6-mer frequency, TF over GST control)","1.56 fold enrichment (6-mer frequency, TF over GST control)"
GTATTC,"1.33 fold enrichment (6-mer frequency, TF over GST control)","1.17 fold enrichment (6-mer frequency, TF over GST control)","1.26 fold enrichment (6-mer frequency, TF over GST control)","1.19 fold enrichment (6-mer frequency, TF over GST control)","1.22 fold enrichment (6-mer frequency, TF over GST control)","1.27 fold enrichment (6-mer frequency, TF over GST control)","1.31 fold enrichment (6-mer frequency, TF over GST control)","1.25 fold enrichment (6-mer frequency, TF over GST control)","1.3 fold enrichment (6-mer frequency, TF over GST control)"
ATGTAC,"1.31 fold enrichment (6-mer frequency, TF over GST control)","1.31 fold enrichment (6-mer frequency, TF over GST control)","1.19 fold enrichment (6-mer frequency, TF over GST control)","1.11 fold enrichment (6-mer frequency, TF over GST control)","1.27 fold enrichment (6-mer frequency, TF over GST control)","1.25 fold enrichment (6-mer frequency, TF over GST control)","1.23 fold enrichment (6-mer frequency, TF over GST control)","1.27 fold enrichment (6-mer frequency, TF over GST control)","1.26 fold enrichment (6-mer frequency, TF over GST control)"
TCTACG,"1.37 fold enrichment (6-mer frequency, TF over GST control)","1.4 fold enrichment (6-mer frequency, TF over GST control)","1.3 fold enrichment (6-mer frequency, TF over GST control)","1.32 fold enrichment (6-mer frequency, TF over GST control)","1.38 fold enrichment (6-mer frequency, TF over GST control)","1.32 fold enrichment (6-mer frequency, TF over GST control)","1.49 fold enrichment (6-mer frequency, TF over GST control)","1.44 fold enrichment (6-mer frequency, TF over GST control)","1.28 fold enrichment (6-mer frequency, TF over GST control)"
